Data on 24 compounds can be found in PMC11062922 (Nature Chemical Biology, 2023).

Like-named read-outs stand apart in the source and are kept apart here.

Holding throughout (set-up): species or system human, MV4-11 + K-562 + COLO205 + SK-N-BE2 + OVCAR-8
One assay deals with ACAD8. The settings on record: read-out: apparent Kd, n = 1.
Another assay concerns LIMK1. The settings on record: read-out: apparent Kd, n = 1.
In another assay the test system is NEK3. The settings on record: read-out: apparent Kd, n = 1.
For the next assay, the system named is BMPR2. As to conditions: read-out: apparent Kd, compound concentrations: 100 nM and 1000 nM (sheet 'Samples'), n = 1.
Another assay relates to MST1R. The settings on record: read-out: apparent Kd, n = 1.
For another assay, the system named is TAOK3. The settings on record: read-out: apparent Kd, n = 1.
Another assay has as its system ADCK3. As to conditions: read-out: apparent Kd, n = 1.
In the next assay the test system is MAP2K6. The settings on record: read-out: apparent Kd, n = 1.
For the next assay, the system named is NEK1. As to conditions: read-out: apparent Kd; compound concentrations:100 nM and 1000 nM (sheet 'Samples'); n = 1.
For the next assay, the system named is VDAC3. The settings on record: read-out: apparent Kd, n = 1.
Another assay concerns PLK1. The settings on record: read-out: apparent Kd, compound concentrations: 100 nM and 1000 nM (sheet 'Samples'), n = 1.
For another assay, the system named is ACOX1. The settings on record: read-out: apparent Kd, compound concentrations: 100 nM and 1000 nM (sheet 'Samples'), n = 1.
The next assay relates to PDXK. The settings on record: read-out: apparent Kd, compound concentrations: 100 nM and 1000 nM (sheet 'Samples'), n = 1.
The next assay concerns CDK13. The settings on record: read-out: apparent Kd, compound concentrations: 100 nM and 1000 nM (sheet 'Samples'), n = 1.
Another assay relates to MET. As to conditions: read-out: apparent Kd; compound concentrations:100 nM and 1000 nM (sheet 'Samples'); n = 1.
The mark [1] stands for this setting: compound concentrations:100 nM and 1000 nM (sheet 'Samples').

With `FC(F)(F)c1ccc(-c2ncn(CCCN3CCOCC3)c2-c2ccncc2)cc1` [SB-217780], the potency estimated from few doses in the assay on ACAD8 (compound concentrations: 100 nM and 1000 nM (sheet 'Samples'), CATDS: 0.18065047008749499) was 2210 nM. `COc1cc(Nc2nccc(N3CCC(NC(=O)c4cccc(NC(C)=O)c4)C3)n2)cc(OC)c1OC` (stereo not shown) [GSK1379754A]: in the assay with LIMK1 (compound concentrations: 100 nM and 1000 nM (sheet 'Samples'), CATDS: 8.2781561075995602E-2), the potency estimated from few doses was 1830 nM. `c1cnn2ncc(-c3ccnc(Nc4ccc5c(c4)OCCO5)n3)c2c1` [GW806290X]: the potency estimated from few doses in the assay on NEK3 (compound concentrations: 100 nM and 1000 nM (sheet 'Samples'), CATDS: 2.00420212482838E-2) is 2000 nM. `O=C(O)C(F)(F)F.O=c1[nH]ccc2nc(N[C@@H]3CCNC3)nc(Nc3ccc4c(c3)S(=O)(=O)CC4)c12` [GSK2181306A]: the potency estimated from few doses in the assay on BMPR2 (CATDS: 3.4513086619766098E-2) is 68.7 nM. Consider `CCn1c(-c2cccnc2O)nc2cnccc21` [SB-736715], for which the potency estimated from few doses with MST1R (compound concentrations: 100 nM and 1000 nM (sheet 'Samples'), CATDS: 1.2580908946689701E-2) was 1930 nM.

In the case of `NC(=O)c1cc(-c2ccccc2)cc2c(C3CCNCC3)c[nH]c12` [GSK301362A], the potency estimated from few doses is 1750 nM in the assay with ACAD8 (setting [1]) and 1570 nM in the assay on TAOK3 (setting [1]).

Regarding `O=C1N=C(NCCCc2ccccc2)S/C1=C\c1ccc2ncccc2c1` [RO4493941-000], the potency estimated from few doses with ADCK3 (compound concentrations: 100 nM and 1000 nM (sheet 'Samples'), CATDS: 7.1008465963160003E-2) was 940 nM.

Turning to `O=C(O)C(F)(F)F.O=C(O)C(F)(F)F.O=c1[nH]ccc2nc(N[C@@H]3CCCNC3)nc(Nc3ccc(S(=O)(=O)N4CCOCC4)cc3)c12.O=c1[nH]ccc2nc(N[C@@H]3CCCNC3)nc(Nc3ccc(S(=O)(=O)N4CCOCC4)cc3)c12` [GSK2177277A], the potency estimated from few doses in the assay on BMPR2 (CATDS: 8.2432165271610295E-3) is 514 nM; in the assay on MST1R (compound concentrations: 100 nM and 1000 nM (sheet 'Samples'), CATDS: 6.3226356559210701E-3), 1690 nM; in the assay on TAOK3 (compound concentrations: 100 nM and 1000 nM (sheet 'Samples'), CATDS: 6.2703295867196796E-3), 1770 nM. For `COc1cc[nH]c1/C=C1\C(=O)Nc2ccc(F)c(C#CC3(O)CCNCC3)c21.Cl` [RO0282986-001], in the assay on MAP2K6 (compound concentrations: 100 nM and 1000 nM (sheet 'Samples'), CATDS: 9.6893915598830205E-3), the potency estimated from few doses was 1500 nM. Turning to `CC(C)Oc1ccc2c(-c3ccnc(Nc4ccc(N5CCN(C)CC5)cc4)n3)cnn2n1` [GW696155X], the potency estimated from few doses was 576 nM with LIMK1 (setting [1]), 1130 nM with NEK1 and 421 nM in the assay with NEK3 (setting [1]).

Take `COc1ccc(-c2cc3c(N)ncnc3o2)cc1` [GW642138X]: the potency estimated from few doses in the assay with ACAD8 (compound concentrations: 100 nM and 1000 nM (sheet 'Samples'), CATDS: 9.2281876473195495E-2) is 2170 nM; with VDAC3 (compound concentrations: 100 nM and 1000 nM (sheet 'Samples'), CATDS: 9.45617395095774E-2) it was 2060 nM. As for `Cl.Cl.NC(CNC(=O)c1cc(Br)c(-c2ccnc3[nH]ccc23)s1)c1ccccc1.NC(CNC(=O)c1cc(Br)c(-c2ccnc3[nH]ccc23)s1)c1ccccc1` (stereo not shown) [GSK1322949A], the potency estimated from few doses in the assay on PLK1 (CATDS: 2.70929722302506E-2) was 1550 nM. As to `CCn1c(-c2nonc2N)nc2c(C#CC(C)(C)O)nc(O[C@@H](CN)c3ccccc3)cc21.O=C(O)C(F)(F)F` [GSK1007102B], the potency estimated from few doses is 1060 nM in the assay with ADCK3 (setting [1]) and 1690 nM in the assay on MAP2K6 (setting [1]). For the compound `CNCC#Cc1c(F)ccc2c1/C(=C/c1[nH]ccc1OC)C(=O)N2.Cl` [RO0281601-001], the potency estimated from few doses in the assay with ACOX1 (CATDS: 2.54235943095352E-2) was 1140 nM.

As to `COC(=O)c1cccc(NC(=O)NC2CCN(c3ccnc(Nc4cc(OC)c(OC)c(OC)c4)n3)C2)c1` (stereo not shown) [GSK1379767A], the potency estimated from few doses in the assay with ADCK3 (compound concentrations: 100 nM and 1000 nM (sheet 'Samples'), CATDS: 9.7786771136585404E-2) is 1860 nM; in the assay with VDAC3 (compound concentrations: 100 nM and 1000 nM (sheet 'Samples'), CATDS: 0.107496122866376) it was 1480 nM. As to `Cc1ccccc1C1=C(c2cn(C)c3ccccc23)C(=O)NC1=O` [RO0317612-000], the potency estimated from few doses in the assay with ACOX1 (CATDS: 0.16885310198044201) is 761 nM; in the assay with PDXK (CATDS: 0.20460809182567499), 529 nM. For the compound `CCN(CC)Cc1ccc(Nc2nccc(-c3cnn4ncccc34)n2)cc1` [GW780056X], the potency estimated from few doses in the assay on ACOX1 (CATDS: 2.3991726091544201E-2) is 753 nM; with CDK13 (CATDS: 1.9982527917222499E-2) it was 1330 nM; with PDXK (CATDS: 2.0244692732670499E-2), 1270 nM. Consider `Cc1occc1-c1nc(N)c(OC[C@@H](N)Cc2c[nH]c3ccccc23)cc1-c1cc2c(C)n[nH]c2cn1` [GSK1660450B], for which the figures for the potency estimated from few doses in the assay on TAOK3 (setting [1]) and in the assay on VDAC3 (setting [1]) were 76 nM and 102 nM, respectively. For the compound `CC(C)N1CC(=O)N(C)c2cnc(Nc3cccc(S(=O)(=O)CCN4CCOCC4)c3)nc21` [BI00009348], the potency estimated from few doses with BMPR2 (CATDS: 7.5564324360796103E-2) is 646 nM.

Turning to `Nc1nc(-c2ccc3c(N)n[nH]c3c2)cc(N2CCCC(NC(=O)c3ccccc3)C2)n1` (stereo not shown) [GSK2286775B], the potency estimated from few doses in the assay on MET and in the assay on MST1R (setting [1]) was 2250 nM each time. Consider `NS(=O)(=O)c1ccc(NC=C2C(=O)Nc3ccc4ncsc4c32)cc1` [GW589933X], for which, in the assay with CDK13 (CATDS: 1.7118564959648301E-2), the potency estimated from few doses was 1700 nM. As for `Cn1cc(C2=C(c3c(S(C)=O)n(C)c4ccccc34)C(=O)NC2=O)c2ccccc21` (stereo not shown) [RO0317379-000], in the assay on PDXK (CATDS: 0.122248811016512), the potency estimated from few doses was 1030 nM.

As for `CCC(CC)(CC)n1cnc2c(N)ncnc21` [SKF-97620], the potency estimated from few doses with PLK1 (CATDS: 2.3248772158463601E-2) was 2300 nM. Consider `O=C(Nc1n[nH]c2nc(-c3ccccc3O)ccc12)C1CC1` [SB-711880], for which the potency estimated from few doses with MAP2K6 (setting [1]) is 1810 nM.
